Measured values: PubChem BioAssay (NCI)
About 83,000 compounds went through this panel and 20% of them were active in at least one assay; those are over-represented in the sample as a whole.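 Interpretation: 100, growth as untreated; towards 0, rising growth inhibition; 0, no net growth; 0 to -100, cell death. Compounds scoring below 10 were considered active.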 Unmarked numbers belong to inactive results. Active and inactive are the calls of the source.

Each molecule was assayed on SK-MEL-28 melanoma (assay: NCI-60 one-dose screen, 48 h (100 = growth as untreated, 0 = no growth, -100 = all killed)). Details: 10 µM unless noted.
Experimental: Growth inhibition of the SK-MEL-28 human tumor cell line is measured as a screen for anti-cancer activity. Cells are grown in 96 well plates and exposed to the test compound for 48 hours. Compounds are tested at a single concentration, which is 10^-5 M for most compounds. The reported endpoint is percent growth (GI% or GIPRCNT), where numbers from 0 - 100% represent growth inhibition, and numbers from -100% - 0 represent cell death. For example, a value of 40 represents 60% growth inhibition. A value of 0 means no net growth occurred over the course of the experiment. A value of -40 indicates 40% of cells at the beginning of the experiment died by the end of the experiment. A value of -100 means all cells are dead at the end of the experiment.
NCI-60 Human Tumor Cell Lines Screen was performed using the standard one-dose NCI protocol, which is described in more detail at https://dtp.cancer.gov/discovery_development/nci-60/default.htm.
Compounds with GIPRCNT values below 10 were considered active. Activity score was based on GIPRCNT using the following formula: […]
Score is 0 for GIPRCNT values of 100 or above, 50 for GIPRCNT values of 0, and 100 for GIPRCNT values of -100.

Compound	growth
C=CCN1C(=O)C(CC)(CCC(C)C)C(=O)NC1=S (stereo not given)	104%
O=C(O)c1cccc(CCl)c1	110%
CC1(C)N=C(N)N=C(N)N1c1ccc(CCC(=O)Nc2cccc(S(=O)(=O)F)c2)cc1	103%
CN(C)P1(N(C)C)=NP(N(C)C)(N(C)C)=NP(N(C)C)(N(C)C)=N1	107%
CCOc1cc(C=C(C#N)C#N)cc(Br)c1O	109%
O=C(CCl)NCNC(=O)CCl	93.7%
C[CH2][Pb]([CH2]C)([CH2]C)[O]C(=O)COC	18.2%
CCC1([N+](=O)[O-])COP(=O)(NCc2cccnc2)OC1 (stereo not given)	113%
[O]=[Sn]([CH]1CCCCC1)[CH]1CCCCC1	-94.8% (active)
CCC(C)/C=C(C)/C=C/C(=O)c1c(O)c(-c2ccc(O)cc2)c[nH]c1=O (stereo not given)	91%
NC(=O)OCC(CO)(c1ccccc1)c1ccccc1	112%
O=[N+]([O-])c1cc([N+](=O)[O-])c(Cl)c(Cl)c1Cl	65.9%
CC[C@@]1(C2O[C@@H](C3O[C@@](O)(CC)[C@H](C)C[C@@H]3C)C[C@@H]2C)CC[C@H]([C@]2(C)CCC3(C[C@H](O)[C@@H](C)[C@@H]([C@H](C)[C@@H](OC)[C@H](C)C(=O)O)O3)O2)O1 (stereo not given in full)	29.5%
CC(=O)O[C@H]1C[C@H](O[C@H]2[C@@H](O)C[C@H](O[C@H]3[C@@H](O)C[C@H](O[C@H]4CC[C@@]5(C)C(CCC6C5C[C@@H](O)[C@]5(C)[C@@H](C7=CC(=O)OC7)CC[C@]65O)C4)O[C@@H]3C)O[C@@H]2C)O[C@H](C)[C@H]1O[C@@H]1O[C@H](CO)[C@@H](O)[C@H](O)[C@H]1O (stereo not given in full)	-70.5% (active)
CNC(=O)Oc1cccc(N(C)C)c1	111%
C=C=[CH][Sn]([c]1ccccc1)([c]1ccccc1)[c]1ccccc1	-56.8% (active)
Fc1ccc(C2=NN(c3ccccc3)C(c3sc(N(CCCl)CCCl)nc3Cl)C2)cc1 (stereo not given)	111%
NC(=O)NC(=O)CI	89.5%
Oc1c(Br)cc(Br)cc1Br.[Cu+2]	101%
NS(=O)(=O)c1nc[nH]c1[N+](=O)[O-]	105%

Compound	growth
Cc1cc(NC(=O)NCCOc2ccc(N3C(N)=NC(N)=NC3(C)C)cc2Cl)ccc1S(=O)(=O)F	51.8%
Cc1nnc([S-])s1.[Au+].c1ccc([PH+](c2ccccc2)c2ccccc2)cc1	-55.7% (active)
O=C1NC2(CCNCC2)Nc2ccccc21	116%
Cc1cc(CCl)c(C)cc1CCl	77.7%
S=P(NC1CCCCC1)(N1CC1)N1CC1	122%
CC(=O)[O][Hg][CH2]C1(C)COC(C)([CH2][Hg][O]C(C)=O)CO1 (stereo not given)	18.3%
Cc1ccc2oc(=O)c3c(c2c1)OC(N)=C(C#N)C3c1ccco1 (stereo not given)	113%
COC(=O)C1CC2c3ccccc3C1c1ccccc12 (stereo not given)	109%
c1ccc(CCN2CCCCC2Cc2ccccc2)cc1 (stereo not given)	97.5%
CO[C@@H](c1ccccc1Cl)[C@H](C)OC(N)=O	102%
C[C@]12C[C@H](O)[C@H]3[C@@H](CCC4=CC(=O)CC[C@@]43C)[C@@H]1CC[C@@H]2O	106%
CNC(=O)Oc1ccccc1	86.2%
COc1ccc(/C=C\c2cc(OC)c(OC)c(OC)c2)cc1N/C=C\C(=O)c1c[nH]c2ccccc12	33.8%
CCOCC1(CCc2ccccc2)C(=O)NC(=S)NC1=O	117%
N#Cc1ncc(/N=C/c2ccc(N(CCCl)CCCl)cc2)s1	102%
CN1C(=O)NC(=O)C(N=Nc2ccc(Cl)cc2)C1=O (stereo not given)	122%
O=C(c1cccs1)C1NO[N+]([O-])=C1c1cccs1 (stereo not given)	65.8%
CC1(C)N=C(N)N=C(N)N1c1ccc(CCCCc2ccc(S(=O)(=O)F)cc2)c(Cl)c1	48.4%
CC(=O)[O][Hg][c]1ccccc1	-88.4% (active)
CNC(=O)Oc1cccc(OC)c1	111%
